Data on 45 molecules can be found in PubChem BioAssay AID2685 (National Center for Advancing Translational Sciences (NCATS), 2010).

The whole screen tested about 320,000 compounds, of which about 2,100 (0.66%) were called active. Inconclusive results (about 53%) are left out. Calls follow the shape of the dose curve; as a rule, active = well fitted inhibition curve with a large enough effect in the signal ratio, with a control signal flat (not every such curve was filed as active); inconclusive = small, poorly fitted or top-dose-only effect, or effect the other way, or a change in a side signal; inactive = flat fitted curve, though single readings scatter; the % refers to the signal ratio. Only a selection was taken, and actives are over-represented in it overall.
Potency is read from the fitted curve at half-maximal effect.

The assay in a line: qHTS Assay for Lipid Storage Modulators in Drosophila S3 Cells.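 As to cell number change: cells counted by Cell Tracker Red CMTPX staining in the red channel.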 As to lipid storage change, negative = inhibition: % is scaled to controls: 0 for no effect and ±100 for the full control effect. The note with it: BODIPY lipid droplet fluorescence, 18-24 h, cells fed with added oleic acid; cell number change: measured here: cell count max response; series mostly up to 46.1 µM; lipid storage change, negative = inhibition: at the top concentration. An outline of the steps:
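Drosophila S3 cells loaded with oleic acid (400 uM, as added) and compounds at several concentrations; lipid droplets imaged by 488-nm laser-scanning cytometry, 500–530 nm intensity and object ratio to cell channel. Percent activity normalized to 20 uM Triacsin C.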
For the molecule `C=CCC(Nc1ccccc1)c1ccc(OC)c(OC)c1` (configuration not stated), the “lipid storage change, negative = inhibition” value was 16.3% (inactive) and the cell number change is 7.9%.
On to `O=S(=O)(NCCc1ccccn1)c1ccc(-c2ccccn2)s1`, for which the “lipid storage change, negative = inhibition” value is 5.79% (inactive) and the cell number change amounted to -6.49%.
On to `COc1cc(C(=O)NCCOc2ccccc2)cc(OC)c1OC`, for which the “lipid storage change, negative = inhibition” value is 1.93% (inactive) and the cell number change was -10.6%.
Regarding `CC1(C)CC(N2CCOCC2)=CC(=[N+]2CCOCC2)C1`, the “lipid storage change, negative = inhibition” value is -5.61% (inactive) and the cell number change is 3.66%.
`COc1ccc(N(C(=O)CNC(=O)c2cccs2)C(C(=O)NC2CCCC2)c2cccnc2)cc1` (configuration not stated): the “lipid storage change, negative = inhibition” value was -7.37% (inactive) and the cell number change is 3.7%.
With `Cc1nc([N+](=O)[O-])c(SCC(N)=O)n1Cc1ccccc1`, the “lipid storage change, negative = inhibition” value is -0.96% (inactive) and the cell number change stood at 11.1%.
`CCC(=O)N1CCN(c2ccc(Cl)cc2NC(=O)c2ccc([N+](=O)[O-])o2)CC1`: the Potency is 5.8 µM (active) and the cell number change came to -10.1%.
`CC(=O)N1N=C(c2ccncc2)OC12CCCCCC2`: the “lipid storage change, negative = inhibition” value is 5.71% (inactive) and the cell number change is 5.48%.
As for `Cc1[nH]n(-c2ccccc2)c(=O)c1C(=O)c1ccc(Cl)cc1`, the “lipid storage change, negative = inhibition” value is -5.87% (inactive) and the cell number change is -16%.
For `COc1cccc(C2/C(=C(/O)c3ccncc3)C(=O)C(=O)N2CCCN(C)C)c1` (configuration not stated), the Potency is 6.51 µM (active) and the cell number change is 2.93%.
Take `COc1ccccc1C(=O)NCCn1cc(SCC(=O)NCC2CCCO2)c2ccccc21` (configuration not stated): the Potency was 18.4 µM (active) and the cell number change was -16.8%.
Take `COc1ccc(/C=C2\SC(=S)N(CCCC(=O)N3CCN(C)CC3)C2=O)cc1`: the call was inactive and the cell number change worked out at -9.52%.
`COc1ccc(-c2cc(-c3ccccc3)nc(SCC(=O)Nc3nccs3)c2C#N)cc1`: the “lipid storage change, negative = inhibition” value was 11.7% (inactive) and the cell number change was 6.74%.
For `CN1/C(=C\C=Nc2ccc3ccccc3c2)C(C)(C)c2ccccc21`, in that order: -22.9% (inactive) and 6.9%.
`COCCn1nnnc1SCC(=O)c1ccccc1`: the Potency is 20.6 µM (active) and the cell number change was 2.95%.
As to `N#C/C(=C/c1ccc(-c2ccccc2)o1)c1nc(-c2cccs2)cs1`, the Potency is 5.8 µM (active) and the cell number change is 20.9%.
Regarding `CCOc1cc(/C=C2\SC(=S)N(N3CCOCC3)C2=O)ccc1O`, the “lipid storage change, negative = inhibition” value is -7.43% (inactive) and the cell number change is -15.1%.
Regarding `COc1cccc(CNC(=O)CCCNS(=O)(=O)c2cccs2)c1`, the “lipid storage change, negative = inhibition” value is -4.23% (inactive) and the cell number change stood at -2.45%.
With `CC(C)CC(=O)Nc1cccc(-c2nc3ncccc3o2)c1`, the “lipid storage change, negative = inhibition” value is 8.93% (inactive) and the cell number change amounted to -6.34%.
With `C=CCSc1nnc(CC(OC)OC)n1-c1ccccc1`, the result was inactive.
Consider `CCC(C)(C)NC(=O)CN(C(=O)C(=O)Nc1ccc2c(c1)OCCO2)C1CC1`, for which the Potency is 1.16 µM (active) and the cell number change was determined as -1.67%.
In the case of `COCCN(C(=O)c1ccccc1F)c1nnc(-c2ccc(OC)cc2)s1`, the Potency was 18.4 µM (active) and the cell number change was -15.3%.
For `Cc1ccc2nc(SCC(=O)Nc3cc(C)on3)nc(=O)n2c1`, the cell number change stood at 23.9% and the lipid storage change, negative = inhibition is -10.5% [at 0.0737 µM] (inactive).
Take `O=C(c1ccccc1)N1CCn2c1nc1ccccc12`: the “lipid storage change, negative = inhibition” value is -6.04% (inactive) and the cell number change was 7.4%.
Turning to `CCOC(=O)[C@H]1[C@H]2COc3ccccc3[C@@H]2N2C(=O)c3ccc(Cl)cc3NC(=O)[C@@]12C`, the molecule was classed as inactive and the cell number change was -18.8%.
As to `CC1CC(C)CN(C(=O)COC(=O)c2nn(C)c(=O)c3ccccc23)C1` (configuration not stated), the “lipid storage change, negative = inhibition” value was 29.3% (inactive) and the cell number change was 14.1%.
Taken in the same sequence, the figures for `C=CCn1cccc(C(=O)Nc2ccc(Cl)cc2)c1=O` were 8.12% (inactive) and 6.52%.
For `Cc1ccc(CNC(=O)C(Cc2ccccc2)NS(=O)(=O)c2cccs2)cc1` (configuration not stated), the outcome was inactive.
Take `N=c1c(C(=O)NC2CCCC2)cc2c(=O)n3ccccc3nc2n1C1CCCC1`: the “lipid storage change, negative = inhibition” value was 0.118% (inactive) and the cell number change came to -15.6%.
`CC(=O)C(=Cc1ccc(O)cc1)C(C)=O`: the call was inactive and the cell number change is -7.54%.
`Cc1ccc(C)c(N2CCN(C(=O)c3ccccc3Br)CC2)c1`: the “lipid storage change, negative = inhibition” value is 20.8% (inactive) and the cell number change is 10.9%.
With `Cc1nnc2c(NC3CCCC3)nc3ccccc3n12`, the “lipid storage change, negative = inhibition” value was 9.47% (inactive) and the cell number change is 9.22%.
Turning to `c1ccc(OCc2nc3c4c(ncn3n2)-c2ccccc2CC42CCCC2)cc1`, the “lipid storage change, negative = inhibition” value is -9.37% (inactive) and the cell number change was -10.9%.
For `CCN(CC(=O)Nc1ccc(OC)cc1)C(=O)CCc1nc2ccccc2c(=O)[nH]1`, the “lipid storage change, negative = inhibition” value is 1.47% (inactive) and the cell number change is -4.18%.
For `COC(=O)CN(n1cnnc1)S(=O)(=O)c1ccccc1Cl`, the outcome was inactive and the cell number change was -1.98%.
For `CCC(=O)NC(C)c1cc(Cl)c2ccccc2c1O` (configuration not stated), the “lipid storage change, negative = inhibition” value was 12.7% (inactive) and the cell number change worked out at -12.2%.
Regarding `O=C(OCCOCCN=C1NS(=O)(=O)c2ccccc21)C1CC(=O)N(c2ccccc2)C1` (configuration not stated), the Potency is 8.2 µM (active).
As for `CCOCCCNC(=O)CCC(=O)NNc1nc2ccccc2c2nc(-c3ccccc3)nn12`, the “lipid storage change, negative = inhibition” value is 2.08% (inactive) and the cell number change stood at -6.89%.
For `Cc1ccc(OCC(=O)n2cnnc2N)c(C)c1`, in that order: 16.4% (inactive) and -14.9%.
For the molecule `COc1ccc(-n2c(=O)c(CCC(=O)NCCc3ccccc3F)nc3ccccc32)cc1`, the Potency was 18.4 µM (active) and the cell number change is 2.07%.
For the molecule `CCC(C)NC(=O)CSc1nc2ccccc2c(=O)n1CCCN1CCCCC1` (configuration not stated), the molecule was called inactive and the cell number change stood at -2.07%.
Consider `O=C(O)CC(Cc1ccc(Br)cc1)C(=O)O` (configuration not stated), for which the “lipid storage change, negative = inhibition” value was 26.3% (inactive) and the cell number change was -24.7%.
For `Cc1cccc(OCC(=O)N=Nc2c(O)[nH]c3ccc([N+](=O)[O-])cc23)c1`, the “lipid storage change, negative = inhibition” value is -6.55% (inactive) and the cell number change is -0.974%.
For `Cc1ccc(S(=O)(=O)NC2=NCCCCC2)cc1`, in that order: 7.54% (inactive) and -2.65%.
Take `O=C(NCc1ccccc1)c1onc(CSc2nc3ccccc3[nH]2)c1C(=O)NCc1ccccc1`: the Potency is 14.6 µM (active) and the cell number change was -26.6%.
